{"source": "the antibiotic and cytotoxicity screens of Wong et al. (2023)", "note": "Hit rate of the full screen: of about 39,000 compounds, about 3,300 (8.5%) were called active. The sample holds actives, similar compounds and a random draw of the others, so the mix is not that of the screen."}
{"tested_on": "HepG2", "experiment": "cytotoxicity call (relative viability < 0.9)", "settings": "10 µM"}
{"smiles": "C[C@@H]1CN([C@H](C)CO)C(=O)Cc2cc(NS(=O)(=O)c3cccs3)ccc2O[C@H]1CN(C)Cc1ccc(Cl)c(Cl)c1", "cytotoxicity call": "inactive"}
{"smiles": "C[C@H]1CC=CC[C@@H](c2ccc3c(c2)OCO3)NC(=O)[C@H](Cc2ccccc2)N(C)C(=O)c2ccccc2O1", "cytotoxicity call": "inactive"}
{"smiles": "Cc1ncc(CO)c(CO)c1O", "cytotoxicity call": "inactive"}
{"smiles": "C[C@H](CO)N1C[C@H](C)[C@H](CN(C)Cc2ccc(Oc3ccccc3)cc2)Oc2c(NC(=O)Nc3cccc4ccccc34)cccc2C1=O", "cytotoxicity call": "inactive"}
{"smiles": "C[C@@H]1CN([C@H](C)CO)C(=O)Cc2cc(NC(=O)C3CCCCC3)ccc2O[C@H]1CN(C)Cc1ccc(Cl)c(Cl)c1", "cytotoxicity call": "inactive"}
{"smiles": "C[C@@H]1CCCCO[C@@H](CN(C)Cc2ccncc2)[C@H](C)CN([C@H](C)CO)C(=O)c2cc(NC(=O)C3CCCCC3)ccc2O1", "cytotoxicity call": "inactive"}
{"smiles": "O=C(N[C@@H](c1ccccc1)c1ccc2ccccc2n1)C1CCN(C(=O)NC(c2ccccc2)c2ccccc2)CC1", "cytotoxicity call": "inactive"}
{"smiles": "COCC(=O)N1C[C@H](C)[C@@H](OC)CN(C)C(=O)c2ccc(NC(=O)c3ccc(OC)cc3)cc2OC[C@H]1C", "cytotoxicity call": "inactive"}
{"smiles": "COC(=O)[C@H]1[C@H](CO)[C@H]2Cn3c(cccc3=O)[C@H]2N1C(=O)C1CC1", "cytotoxicity call": "inactive"}
{"smiles": "COc1ccc([Si](C)(C)[C@H]2[C@H](CC(=O)N(CCO)Cc3ccccc3)O[C@@]3(C(=O)N(Cc4ccc(N5C(=O)c6cccc7cccc5c67)cc4)c4ccccc43)[C@@H]2C)cc1", "cytotoxicity call": "active"}
{"smiles": "COc1ccc(NC(=O)N(C)C[C@H]2Oc3ccc(NS(C)(=O)=O)cc3CC(=O)N([C@H](C)CO)C[C@H]2C)cc1", "cytotoxicity call": "inactive"}
{"smiles": "COc1ccc(S(=O)(=O)Nc2ccc3c(c2)C(=O)N([C@H](C)CO)C[C@@H](C)[C@H](CN(C)Cc2ccc(Cl)c(Cl)c2)OCCCC[C@H](C)O3)cc1", "cytotoxicity call": "active"}
{"smiles": "C[C@H]1CC(=O)Nc2c1c(N)nn2C", "cytotoxicity call": "inactive"}
{"smiles": "C[C@@H]1CCCCO[C@H](CN(C)Cc2ccc(Cl)c(Cl)c2)[C@@H](C)CN([C@@H](C)CO)C(=O)c2cc(NS(=O)(=O)c3ccc(F)cc3)ccc2O1", "cytotoxicity call": "inactive"}
{"smiles": "CC(N)O.Cc1cc(CC(C)CC(C)(C)C)n(O)c(=O)c1", "note": "(stereo unspecified)", "cytotoxicity call": "active"}
{"smiles": "COc1cc(CN2CCC(C(=O)N[C@@H](c3ccc(-c4ccccc4)cc3)c3cnccn3)CC2)cc(OC)c1", "cytotoxicity call": "active"}
{"smiles": "Cc1noc(C)c1S(=O)(=O)NC(C)C", "cytotoxicity call": "inactive"}
{"smiles": "C[C@@H]1CN([C@H](C)CO)C(=O)c2cccc(NC(=O)Nc3ccc(C(F)(F)F)cc3)c2O[C@@H]1CN(C)C(=O)Nc1ccc(C(F)(F)F)cc1", "cytotoxicity call": "inactive"}
{"smiles": "CCC(=O)Nc1ccc2ccccc2c1", "cytotoxicity call": "inactive"}
{"smiles": "CC(C)NC(=O)Nc1ccc2c(c1)C(=O)N([C@@H](C)CO)C[C@@H](C)[C@H](CN(C)Cc1ccc(C(=O)O)cc1)O2", "cytotoxicity call": "inactive"}
{"smiles": "C[C@@H]1CCCCO[C@@H](CN(C)S(=O)(=O)c2ccc(F)cc2)[C@@H](C)CN([C@H](C)CO)C(=O)c2cc(NC(=O)Nc3ccc4c(c3)OCO4)ccc2O1", "cytotoxicity call": "inactive"}
{"smiles": "C[C@@H]1CCCCO[C@@H](CN(C)Cc2ccc(C(F)(F)F)cc2)[C@H](C)CN([C@@H](C)CO)C(=O)c2cc(NC(=O)Nc3ccc4c(c3)OCO4)ccc2O1", "cytotoxicity call": "active"}
{"smiles": "C[C@H]1CN([C@@H](C)CO)C(=O)Cc2cc(NC(=O)C3CC3)ccc2O[C@@H]1CN(C)Cc1ccc2c(c1)OCO2", "cytotoxicity call": "inactive"}
{"smiles": "CC(C)=CCC/C(C)=C/CC/C(C)=C/CCC(=O)OC/C=C(\\C)CCC=C(C)C", "cytotoxicity call": "inactive"}
{"smiles": "COc1ccc(NC(=O)N(C)C[C@@H]2OCCCC[C@@H](C)Oc3ccc(NC(=O)CCC(F)(F)F)cc3C(=O)N([C@@H](C)CO)C[C@H]2C)cc1", "cytotoxicity call": "inactive"}
{"smiles": "CCCNC(=O)c1cc2c(c(-c3cccc(-c4ccc(F)cc4)c3)n1)[C@@H](CCO)N([S@](=O)C(C)(C)C)C2", "cytotoxicity call": "inactive"}
{"smiles": "CC(C)c1cccc(C(C)C)c1NC(=O)Cc1cccs1", "cytotoxicity call": "inactive"}
{"smiles": "O=C(OC1Cc2c(O)cc(O)cc2OC1c1cc(O)c(O)c(O)c1)c1cc(O)c(O)c(O)c1", "note": "(stereo unspecified)", "cytotoxicity call": "inactive"}
{"smiles": "COc1ccc(NC(=O)Nc2ccc3c(c2)C(=O)N([C@@H](C)CO)C[C@H](C)[C@@H](CN(C)Cc2ccc(C(F)(F)F)cc2)OCCCC[C@H](C)O3)cc1", "cytotoxicity call": "inactive"}
{"smiles": "C[C@@H]1CN([C@@H](C)CO)C(=O)c2cc(NS(=O)(=O)c3ccc(Cl)cc3)ccc2O[C@@H]1CN(C)Cc1ccc(-c2ccccc2)cc1", "cytotoxicity call": "active"}
{"smiles": "C[C@@H]1CCCCO[C@H](CN(C)CC2CC2)[C@@H](C)CN([C@H](C)CO)C(=O)c2cc(NC(=O)Cc3ccccc3)ccc2O1", "cytotoxicity call": "inactive"}
{"smiles": "C=CCOC(=O)[C@H]1[C@@H]2C(=O)O[C@@H](c3ccccc3)[C@@H](c3ccccc3)N2[C@@H](c2ccc(OCCOC(=O)[C@@H]3C[C@@H]4C(=O)N5CCC[C@H]5C(=O)N4[C@@H]3c3cccc(OCCO)c3)cc2)[C@]12C(=O)Nc1ccc(I)cc12", "cytotoxicity call": "inactive"}
{"smiles": "COc1ccc(S(=O)(=O)Nc2ccc3c(c2)CC(=O)N([C@H](C)CO)C[C@@H](C)[C@H](CN(C)S(=O)(=O)c2ccccc2)O3)cc1", "cytotoxicity call": "inactive"}
{"smiles": "C[C@@H]1CN([C@H](C)CO)C(=O)c2cc(NC(=O)NC3CCCCC3)ccc2O[C@@H](C)CCCCO[C@@H]1CN(C)Cc1ccc(C(F)(F)F)cc1", "cytotoxicity call": "inactive"}
{"smiles": "C[C@@H]1CN([C@@H](C)CO)C(=O)c2cccc(NS(=O)(=O)c3cccs3)c2O[C@H]1CN(C)Cc1ccc(-c2ccccc2)cc1", "cytotoxicity call": "inactive"}
{"smiles": "COc1ccc(S(=O)(=O)N(C)C[C@H]2Oc3ccc(NS(=O)(=O)c4cn(C)cn4)cc3C(=O)N([C@H](C)CO)C[C@@H]2C)cc1", "cytotoxicity call": "inactive"}
{"smiles": "C[C@@H]1CCCCO[C@H](CN(C)C(=O)Nc2cccc3ccccc23)[C@H](C)CN([C@H](C)CO)C(=O)c2cc(NS(=O)(=O)c3ccc(F)cc3)ccc2O1", "cytotoxicity call": "active"}
{"smiles": "C[C@H]1CN([C@@H](C)CO)C(=O)Cc2cc(NC(=O)CCC(F)(F)F)ccc2O[C@@H]1CN(C)Cc1ccc(C(F)(F)F)cc1", "cytotoxicity call": "inactive"}
{"smiles": "CC(C)NC(=O)Nc1ccc2c(c1)C(=O)N([C@@H](C)CO)C[C@H](C)[C@@H](CN(C)Cc1ccc(Cl)c(Cl)c1)OCCCC[C@H](C)O2", "cytotoxicity call": "inactive"}
{"smiles": "COc1ccc(NC(=O)N(C)C[C@H]2Oc3ccc(NC(=O)Nc4ccc(C(F)(F)F)cc4)cc3CC(=O)N([C@@H](C)CO)C[C@@H]2C)cc1", "cytotoxicity call": "inactive"}
{"smiles": "OC(c1ccc(-c2ccc(CN3CCN(Cc4ccncc4)CC3)cc2)c(F)c1)(C(F)(F)F)C(F)(F)F", "cytotoxicity call": "inactive"}
{"smiles": "C[C@@H]1CN([C@@H](C)CO)C(=O)c2cccc(NC(=O)c3ccncc3)c2O[C@@H]1CN(C)Cc1ccc2c(c1)OCO2", "cytotoxicity call": "inactive"}
{"smiles": "Cc1ccc(S[C@]2(C(=O)NCCCN(C)C)CC(=O)N(Cc3ccccc3C(F)(F)F)[C@@H]2c2ccc(CO)cc2)cc1", "cytotoxicity call": "inactive"}
{"smiles": "C[C@H]1CCCCO[C@@H](CN(C)CC2CCCCC2)[C@@H](C)CN([C@@H](C)CO)C(=O)c2cc(NC(=O)Nc3ccc4c(c3)OCO4)ccc2O1", "cytotoxicity call": "active"}
{"smiles": "Cc1noc(C)c1NC(=O)Nc1ccc2c(c1)CC(=O)N([C@@H](C)CO)C[C@H](C)[C@H](CN(C)Cc1ccc(C(F)(F)F)cc1)O2", "cytotoxicity call": "inactive"}
{"smiles": "COc1ccc(CNC(=O)C[C@@H]2C[C@@H]3c4cc(NC(=O)NC5CCCC5)ccc4O[C@@H]3[C@H](CO)O2)cc1", "cytotoxicity call": "inactive"}
{"smiles": "COc1ccc(S(=O)(=O)Nc2ccc3c(c2)C(=O)N([C@H](C)CO)C[C@H](C)[C@@H](CN(C)Cc2ccc(Cl)c(Cl)c2)OCCCC[C@H](C)O3)cc1", "cytotoxicity call": "active"}
{"smiles": "CCC[C@H](NC(=O)[C@@H]1[C@H]2CCC[C@H]2CN1C(=O)[C@@H](NC(=O)[C@@H](NC(=O)c1cnccn1)C1CCCCC1)C(C)(C)C)C(=O)C(=O)NC1CC1", "cytotoxicity call": "active"}
{"smiles": "COc1ccc(C[C@@H](N)C(=O)N[C@@H]2[C@@H](O)[C@@H](n3cnc4c(N(C)C)ncnc43)O[C@@H]2CO)cc1", "cytotoxicity call": "active"}
{"smiles": "NCCCCCCNC(=O)[C@H]1C[C@H]2C(=O)N[C@@H](Cc3ccccc3)C(=O)N2[C@H]1c1cccc(OCCO)c1", "cytotoxicity call": "inactive"}
{"smiles": "Cc1ccc(S(=O)(=O)Nc2ccc3c(c2)C(=O)N([C@H](C)CO)C[C@H](C)[C@H](CN(C)Cc2ccc4c(c2)OCO4)OCCCC[C@@H](C)O3)cc1", "cytotoxicity call": "inactive"}
{"smiles": "CO[C@@H]1CN(C)C(=O)c2cc(NC(=O)c3cc(C)on3)ccc2OC[C@@H](C)N(C(=O)C2CCC2)C[C@H]1C", "cytotoxicity call": "inactive"}
{"smiles": "CC(=O)OC1CC(OC(C)=O)C2(C)C(CC(=O)C3(C)C2CCC2(C)C(c4ccoc4)OC(=O)C4OC423)C1(C)C", "note": "(stereo unspecified)", "cytotoxicity call": "inactive"}
{"smiles": "CN1CCN(C(=O)C[C@H]2CC[C@H]3[C@@H](COC[C@H](O)CN3C(=O)C3CCOCC3)O2)CC1", "cytotoxicity call": "inactive"}
{"smiles": "C[C@@H]1CCCCO[C@@H](CN(C)S(=O)(=O)c2ccc(Cl)cc2)[C@@H](C)CN([C@H](C)CO)C(=O)c2cc(NC(=O)Nc3ccccc3)ccc2O1", "cytotoxicity call": "inactive"}
{"smiles": "Cc1noc(C)c1NC(=O)Nc1ccc2c(c1)C(=O)N([C@@H](C)CO)C[C@H](C)[C@@H](CN(C)C(=O)NC(C)C)O2", "cytotoxicity call": "inactive"}
{"smiles": "C[C@@H]1CCCCO[C@@H](CN(C)Cc2ccc3c(c2)OCO3)[C@H](C)CN([C@H](C)CO)C(=O)c2cc(NS(=O)(=O)c3ccc(Cl)cc3)ccc2O1", "cytotoxicity call": "active"}
{"smiles": "CNC(=O)C[C@H]1CC[C@@H]2[C@H](COC[C@@H](O)CN2C(=O)c2ccccn2)O1", "cytotoxicity call": "inactive"}
{"smiles": "COc1ccc(CN(C)C[C@@H]2Oc3c(NS(=O)(=O)c4cn(C)cn4)cccc3C(=O)N([C@H](C)CO)C[C@@H]2C)cc1", "cytotoxicity call": "inactive"}
{"smiles": "C[C@H](CO)N1C[C@H](C)[C@H](CN(C)Cc2ccc(C(F)(F)F)cc2)Oc2ccc(NC(=O)C3CCCCC3)cc2CC1=O", "cytotoxicity call": "inactive"}
{"smiles": "C[C@H]1CN([C@@H](C)CO)C(=O)CCCn2cc(nn2)CO[C@H]1CN(C)Cc1ccc(C(=O)Nc2ccccc2N)cc1", "cytotoxicity call": "inactive"}
{"smiles": "CCCn1c(=O)[nH]c2nc(-c3ccc(S(=O)(=O)N4CCN(c5ccc(Cl)cc5)CC4)cc3)[nH]c2c1=O", "cytotoxicity call": "inactive"}
{"smiles": "O=c1nc(NCc2ccco2)cc[nH]1", "cytotoxicity call": "inactive"}
{"smiles": "C[C@@H]1CN([C@@H](C)CO)C(=O)c2cc(NC(=O)Nc3ccc(F)cc3)ccc2O[C@@H](C)CCCCO[C@@H]1CN(C)Cc1ccccc1", "cytotoxicity call": "active"}
{"smiles": "CN(C)CCCNC(=O)C[C@H]1CC[C@H]2[C@@H](COC[C@H](O)CN2S(=O)(=O)c2ccc(F)cc2)O1", "cytotoxicity call": "inactive"}
{"smiles": "COc1ccc(CN(C)C[C@H]2OCCCC[C@@H](C)Oc3ccc(NC(=O)Nc4cccc5ccccc45)cc3C(=O)N([C@@H](C)CO)C[C@H]2C)cc1", "cytotoxicity call": "active"}
